# Rows were chosen to be rich in hits. Some 4.5% of all compounds tested hit in one or more screens of this group.
# aSyn 5UTR inh = MLPCN primary screen, SNCA 5' untranslated region. alpha-synuclein 5'UTR reporter, inhibitor activity. actives 0.82% (n = 300,000). inhibition, % (tested at 7.5 µM). AID 1813, 2009; in the data active means inhibition above about 60%;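 further: H4 neuroglioblastoma cells stably carrying SNCA 5'UTR luciferase fusion; 0% = DMSO wells and 100% = positive control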
# 697 NFkB inh = inhibitors of PMA/ionomycin-induced NF-kB reporter, 697 cells, primary screen, B-cell NF-kB inhibitor project, cell-based, luminescence, uHTS. 697 B-cell NF-kB luciferase reporter, 16 h. inhibition, % at 4 µM. actives 0.33% (n = 330,000). AID 435022, 2010; in the data active means inhibition above about 35%
# Jurkat NFkB inh = inhibitors of induced NF-kB luciferase reporter, primary screen, TCR NF-kB activation inhibitor project, cell-based, luminescence, uHTS | Jurkat, PMA/ionomycin-induced NF-kB luciferase reporter | inhibition, % at 4 µM | actives 0.53% (n = 330,000); in the data active means inhibition above about 50%
# Mdm2 MdmX PPI = inhibitors of human Mdm2-MdmX association, primary screen, cell-based, luminescence, split luciferase, SaOS-2, uHTS. Protein Mdm4 (Homo sapiens) + E3 ubiquitin-protein ligase Mdm2 (Homo sapiens), …. SaOS-2 split-luciferase Mdm2/MdmX complementation. inhibition, % at 8 µM. actives 3% (n = 330,000);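 active means inhibition of at least 50% at 8 µM in the primary screen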
# CSC inhib = cancer stem cell viability inhibitors, primary screen, luminescence; AID 2717, 2010; cancer stem cell-like cells viability; actives 1.1% (n = 300,000); inhibition, % at 7.5 µM; in the data active means inhibition above about 75%; tested in HMLE shEcad cells
# Gli-Sufu block = Gli-Sufu pathway antagonists, primary screen, luciferase luminescence, Sufu-KO-LIGHT cells, uHTS. Sufu-KO-LIGHT fibroblasts, Gli luciferase reporter luminescence. inhibition, % at 5 µM. actives 0.74% (n = 340,000);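 active means inhibition above about 55%, limit read from the data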;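 further: 0% = DMSO-treated cells and 100% = wells with medium but no cells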
# * hit, by the source's call; x = no result given.
SMILES,aSyn 5UTR inh,697 NFkB inh,Jurkat NFkB inh,Mdm2 MdmX PPI,CSC inhib,Gli-Sufu block
COc1ccc2sc(-c3ccccc3OC)c(-c3ccc(O)cc3)c2c1,x,4.3,6.6,22.2,108.5*,-3.1
Cc1c(Cc2ccccc2)sc(/N=C/c2c(O)ccc3ccccc23)c1C(N)=O,11.8,-8.2,-3.4,34.5,97.8*,5.0
CCCOc1c(Cl)cc(C(=O)Nc2ccc3c(c2)OCO3)cc1OCC,-12.6,-4.9,12.8,38.9,79.2*,34.5
Cc1[nH]n(-c2ncc(-c3ccc(Cl)cc3)s2)c(=O)c1C(c1ccc(Cl)cc1)C(C#N)C#N (stereo not drawn),-14.3,5.6,-4.4,-21.1,96.2*,5.4
Cc1nn(-c2nc3ccccc3[nH]2)c(=O)c2ccccc12,115.0*,x,x,x,97.5*,79.0*
CCCCc1ccc(N=N/C(C(=O)Nc2ccc(NC(C)=O)cc2OC)=C(/C)O)cc1,13.1,-20.1,1.1,3.2,80.0*,2.9
CCOC(=O)C1CCN(C(=O)c2ccccc2NC(=O)C2=C(C)OCCS2)CC1,-15.0,-13.6,3.5,-23.3,-5.8,-6.8
COc1cccc(OCc2nc3ncc(Br)cc3[nH]2)c1,-77.1,-84.6,21.8,42.9,43.9,-20.5
O=C(CSCc1cccc(Br)c1)N/N=C/c1ccc2c(c1)OCO2,-3.2,-22.7,-38.3,29.4,100.3*,0.9
O=C(O)CCSc1nnc(SCC(=O)NC2CCS(=O)(=O)C2)s1 (stereo not drawn),x,3.1,-6.3,27.3,-10.2,-11.0
C[C@]12CCC(O)CC1CCC1C2CC[C@]2(C)C(c3cc(C(F)(F)F)n[nH]3)CCC12 (stereo partly drawn),-27.0,-74.1,-15.2,28.8,111.9*,46.6
O=C(CCCN1C(=O)/C(=C\c2cccs2)SC1=S)NNC(=O)c1ccncc1,-35.3,12.1,1.7,-6.7,-7.6,8.5
COc1cc2ncnc(NCc3ccc(Cl)cc3)c2cc1OC,-16.6,7.7,0.3,28.2,36.1,16.9
Cc1cccc(C)c1OCc1cc(C(=O)N2CC3C[C@@H]4CC2C[C@H](C3)C4)no1,-117.3,-153.5,-119.4,-84.1,106.6*,-64.9
CCCCCCCCSc1nnc(-c2ccc(OC)cc2)o1,111.2*,7.4,-15.3,27.8,6.3,12.2
CC(C)(C)c1ccc(Cn2nnc3c(=O)[nH]c(C4CCCN(C(=O)c5cccs5)C4)nc32)cc1 (stereo not drawn),13.3,-3.5,12.6,22.9,78.6*,8.6
CCN1CCN(c2ccc(NC(=O)c3ccc([N+](=O)[O-])o3)cc2Cl)CC1,126.2*,x,x,x,x,0.9
COc1cc2sc(-c3ccccc3OC)c(-c3ccc(O)cc3)c2cc1OC,x,-7.9,4.2,27.1,80.2*,10.4
Cc1nn(Cc2ccc(Cl)cc2Cl)c(C)c1NC(=O)c1nn(C)cc1Cl,5.4,13.7,5.4,13.2,-7.1,4.8
COc1ccc(C2=Nn3c(nnc3-c3ccc(OC)cc3)SC2)cc1,99.7*,x,x,x,40.7,24.9
O=C(CN1c2ccccc2Sc2ccccc21)NNC(=S)Nc1ccc(Cl)cc1,-18.9,12.4,3.9,18.5,31.5,3.3
Cc1cc(C)n(-c2ncccc2[N+](=O)[O-])n1,3.2,-0.1,5.1,19.6,-8.6,2.1
COc1cccc(N(CC(=O)NC2CCCCC2)C(=O)CCC(=O)Nc2nccs2)c1,-2.0,10.0,-23.8,-19.6,-11.7,-8.3
COc1ccc(C(CNC(=O)c2oc3ccc(C)cc3c2C)N2CCCCC2)cc1 (stereo not drawn),-12.3,-38.7,-5.8,19.9,x,25.3
CCOc1ccc(-n2nc3ccc(N)cc3n2)cc1,73.2*,-71.9,-55.7,-28.3,8.0,9.6
SMILES,aSyn 5UTR inh,697 NFkB inh,Jurkat NFkB inh,Mdm2 MdmX PPI,CSC inhib,Gli-Sufu block
CCSc1ccc(-c2ccc(C)cc2)nn1,-51.7,x,x,x,x,-116.5
CCN(CC)CCNC(=O)c1cc(S(=O)(=O)N2CCc3ccccc32)cn1C,-15.4,-0.3,-10.1,24.7,-4.0,9.8
COCc1c(C(C)C)nc(C(C)C)c(/C=C/[C@@H](O)C[C@@H](O)CC(=O)O)c1-c1ccc(F)cc1,114.8*,x,x,x,105.8*,x
CCn1ncc(Cl)c1C(=O)Nc1ccc2c(c1)CCC2,-50.7,-33.1,-21.2,32.0,-3.2,x
CCCCn1c(NS(=O)(=O)c2ccc(C)cc2)c(S(=O)(=O)c2ccccc2)c2nc3ccccc3nc21,6.0,x,x,x,107.8*,10.5
FC(F)(F)c1ccc(Sc2nnc(-c3cccs3)n2CC2CCCO2)nc1 (stereo not drawn),19.8,-7.4,-2.4,2.9,-9.6,10.0

# Screening results as filed in PubChem BioAssay.
